According to PubChem BioAssay:
Unmarked numbers belong to inactive results.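 Rule for the calls: active = viability at or below 10% of carrier control in both of two separate runs; inconclusive = viability at or below 10% in only one of the two runs; inactive = the rest.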

Assay: reduced viability of SK-BR-3 breast cancer cells – cell-based, 24 h, human, pilot screen (AID 572);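 note: compound exposure lasted between 18 and 24 h rather than exactly 24 h; 100% = carrier-treated control wells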
Settings: SK-BR-3 viability, CellTiter-Glo luminescence, at 10 µM, stronger effect = lower value

In order of falling viability:
1. Cn1c(SCC(=O)c2ccc(-c3ccccc3)cc2)nnc1-c1ccco1  120%
2. CC(CCc1ccccc1)NC(=O)c1ccc(Br)o1 (configuration not stated)  110%
3. C#CC1(O)CC(C)N(C)C(C)C1 (configuration not stated)  105%
4. Cc1ccc(OCC(=O)N2CCN(C(=O)CCC3CCCC3)CC2)cc1  104%
5. COc1ccccc1N1CCN(C(=O)c2ccc3nc(-c4ccco4)c(-c4ccco4)nc3c2)CC1  103%
6. O=c1c2[nH]c3cccc(Cl)c3c2ncn1CCN1CCCCC1  103%
7. O=C1CC(c2ccsc2)c2cc3c(cc2N1)OCCO3 (configuration not stated)  103%
8. CC(C)CCNC(=O)C(c1ccco1)N(CC1CCCO1)C(=O)Cn1nnc2ccccc21 (configuration not stated)  100%
9. Nc1nonc1-n1nnc(C(=O)c2ccccc2)c1-c1ccccc1  96.5%
10. Cc1ccc(S(=O)(=O)CCC(=O)Nc2ccc3c(c2)OCO3)cc1  96.5%
11. CCCC(=O)Nc1ccc(NC(=O)c2ccccc2OC)cn1  94.5%
12. Cn1cnnc1Sc1nc2c(c(=O)n(C)c(=O)n2C)n1C  87%
13. Cc1ccc(C)c2[nH]c(=O)c(CCNC(=O)c3ccc(Br)o3)cc12  87%
14. Cc1ccc(-c2nc(N)n(C(=O)c3cccnc3)n2)cc1  86.5%
15. O=C(CS(=O)(=O)c1cn(Cc2ccc(Cl)cc2)c2ccccc12)N1CCOCC1  84%
16. O=C(NCCSCc1ccco1)Nc1cccc(Cl)c1  83.5%
17. O=c1c2ccccc2nc(SCc2cn3ccsc3n2)n1-c1ccc(F)cc1  73%
